# From paper PMC11062922 (Nature Chemical Biology, 2023)
# Like-named read-outs stand apart in the source and are kept apart here.
# System: TNK2
# Conditions: read-out: apparent Kd, n = 1
substance,measurement,setting,value
Lestaurtinib,potency estimated from few doses,"compound concentrations:100 nM and 1000 nM (sheet 'Lestaurtinib' of Supplementary Table 1),run:Lestaurtinib_02473_R1,Plate:MR010",52.5 nM
same,potency estimated from few doses,"compound concentrations:100 nM and 1000 nM (sheet 'Lestaurtinib' of Supplementary Table 1),run:Lestaurtinib_02473_R3,Plate:MR010",23.2 nM
same,potency estimated from few doses,"compound concentrations:100 nM and 1000 nM (sheet 'Lestaurtinib' of Supplementary Table 1),run:Lestaurtinib_02482_R1,Plate:MR011",54.7 nM
same,potency estimated from few doses,"compound concentrations:100 nM and 1000 nM (sheet 'Lestaurtinib' of Supplementary Table 1),run:Lestaurtinib_02482_R2,Plate:MR011",59.1 nM
same,potency estimated from few doses,"compound concentrations:100 nM and 1000 nM (sheet 'Lestaurtinib' of Supplementary Table 1),run:Lestaurtinib_02482_R3,Plate:MR011",60.1 nM
same,potency estimated from few doses,"compound concentrations:100 nM and 1000 nM (sheet 'Lestaurtinib' of Supplementary Table 1),run:Lestaurtinib_02487_R1,Plate:MR012",51.2 nM
same,potency estimated from few doses,"compound concentrations:100 nM and 1000 nM (sheet 'Lestaurtinib' of Supplementary Table 1),run:Lestaurtinib_02487_R3,Plate:MR012",44.6 nM
same,potency estimated from few doses,"compound concentrations:100 nM and 1000 nM (sheet 'Lestaurtinib' of Supplementary Table 1),run:Lestaurtinib_02496_R2,Plate:MR013",48.4 nM
same,potency estimated from few doses,"compound concentrations:100 nM and 1000 nM (sheet 'Lestaurtinib' of Supplementary Table 1),run:Lestaurtinib_02496_R3,Plate:MR013",38.5 nM
same,potency estimated from few doses,"compound concentrations:100 nM and 1000 nM (sheet 'Lestaurtinib' of Supplementary Table 1),run:Lestaurtinib_02566_R1,Plate:MR014",51.6 nM
same,potency estimated from few doses,"compound concentrations:100 nM and 1000 nM (sheet 'Lestaurtinib' of Supplementary Table 1),run:Lestaurtinib_02566_R2,Plate:MR014",58.8 nM
same,potency estimated from few doses,"compound concentrations:100 nM and 1000 nM (sheet 'Lestaurtinib' of Supplementary Table 1),run:Lestaurtinib_02572_R1,Plate:MR015",37.5 nM
same,potency estimated from few doses,"compound concentrations:100 nM and 1000 nM (sheet 'Lestaurtinib' of Supplementary Table 1),run:Lestaurtinib_02572_R2,Plate:MR015",46.2 nM
same,potency estimated from few doses,"compound concentrations:100 nM and 1000 nM (sheet 'Lestaurtinib' of Supplementary Table 1),run:Lestaurtinib_02572_R3,Plate:MR015",49.3 nM
same,potency estimated from few doses,"compound concentrations:100 nM and 1000 nM (sheet 'Lestaurtinib' of Supplementary Table 1),run:Lestaurtinib_02577_R1,Plate:MR016",55.6 nM
same,potency estimated from few doses,"compound concentrations:100 nM and 1000 nM (sheet 'Lestaurtinib' of Supplementary Table 1),run:Lestaurtinib_02577_R2,Plate:MR016",56.4 nM
same,potency estimated from few doses,"compound concentrations:100 nM and 1000 nM (sheet 'Lestaurtinib' of Supplementary Table 1),run:Lestaurtinib_02577_R3,Plate:MR016",62.6 nM
same,potency estimated from few doses,"compound concentrations:100 nM and 1000 nM (sheet 'Lestaurtinib' of Supplementary Table 1),run:Lestaurtinib_02584_R1,Plate:MR017",56.4 nM
same,potency estimated from few doses,"compound concentrations:100 nM and 1000 nM (sheet 'Lestaurtinib' of Supplementary Table 1),run:Lestaurtinib_02584_R2,Plate:MR017",64.8 nM
same,potency estimated from few doses,"compound concentrations:100 nM and 1000 nM (sheet 'Lestaurtinib' of Supplementary Table 1),run:Lestaurtinib_02601_R1,Plate:MR018",77.3 nM
same,potency estimated from few doses,"compound concentrations:100 nM and 1000 nM (sheet 'Lestaurtinib' of Supplementary Table 1),run:Lestaurtinib_02606_R1,Plate:MR019",55.6 nM
same,potency estimated from few doses,"compound concentrations:100 nM and 1000 nM (sheet 'Lestaurtinib' of Supplementary Table 1),run:Lestaurtinib_02606_R3,Plate:MR019",54.4 nM
same,potency estimated from few doses,"compound concentrations:100 nM and 1000 nM (sheet 'Lestaurtinib' of Supplementary Table 1),run:Lestaurtinib_02624_R2,Plate:MR020",52.3 nM
same,potency estimated from few doses,"compound concentrations:100 nM and 1000 nM (sheet 'Lestaurtinib' of Supplementary Table 1),run:Lestaurtinib_02724_R2,Plate:MR021",56.1 nM
same,potency estimated from few doses,"compound concentrations:100 nM and 1000 nM (sheet 'Lestaurtinib' of Supplementary Table 1),run:Lestaurtinib_02741_R2,Plate:MR023",224 nM
same,potency estimated from few doses,"compound concentrations:100 nM and 1000 nM (sheet 'Lestaurtinib' of Supplementary Table 1),run:Lestaurtinib_02748_R1,Plate:MR024",38.5 nM
same,potency estimated from few doses,"compound concentrations:100 nM and 1000 nM (sheet 'Lestaurtinib' of Supplementary Table 1),run:Lestaurtinib_02748_R3,Plate:MR024",52.3 nM
same,potency estimated from few doses,"compound concentrations:100 nM and 1000 nM (sheet 'Lestaurtinib' of Supplementary Table 1),run:Lestaurtinib_02752_R1,Plate:MR025",57.7 nM
same,potency estimated from few doses,"compound concentrations:100 nM and 1000 nM (sheet 'Lestaurtinib' of Supplementary Table 1),run:Lestaurtinib_02752_R2,Plate:MR025",46.1 nM
same,potency estimated from few doses,"compound concentrations:100 nM and 1000 nM (sheet 'Lestaurtinib' of Supplementary Table 1),run:Lestaurtinib_02765_R2,Plate:MR026",115 nM
same,potency estimated from few doses,"compound concentrations:100 nM and 1000 nM (sheet 'Lestaurtinib' of Supplementary Table 1),run:Lestaurtinib_02765_R3,Plate:MR026",75.6 nM
same,potency estimated from few doses,"compound concentrations:100 nM and 1000 nM (sheet 'Lestaurtinib' of Supplementary Table 1),run:Lestaurtinib_02766_R1,Plate:MR027",51.8 nM
same,potency estimated from few doses,"compound concentrations:100 nM and 1000 nM (sheet 'Lestaurtinib' of Supplementary Table 1),run:Lestaurtinib_02766_R2,Plate:MR027",15.7 nM
same,potency estimated from few doses,"compound concentrations:100 nM and 1000 nM (sheet 'Lestaurtinib' of Supplementary Table 1),run:Lestaurtinib_02766_R3,Plate:MR027",41.6 nM
same,potency estimated from few doses,"compound concentrations:100 nM and 1000 nM (sheet 'Lestaurtinib' of Supplementary Table 1),run:Lestaurtinib_02768_R1,Plate:MR028",60 nM
same,potency estimated from few doses,"compound concentrations:100 nM and 1000 nM (sheet 'Lestaurtinib' of Supplementary Table 1),run:Lestaurtinib_02768_R2,Plate:MR028",56.1 nM
same,potency estimated from few doses,"compound concentrations:100 nM and 1000 nM (sheet 'Lestaurtinib' of Supplementary Table 1),run:Lestaurtinib_02795_R1,Plate:MR022",49.4 nM
same,potency estimated from few doses,"compound concentrations:100 nM and 1000 nM (sheet 'Lestaurtinib' of Supplementary Table 1),run:Lestaurtinib_02795_R3,Plate:MR022",160 nM
same,potency estimated from few doses,"compound concentrations:100 nM and 1000 nM (sheet 'Lestaurtinib' of Supplementary Table 1),run:Lestaurtinib_02802_R1,Plate:MR029",71.2 nM
same,potency estimated from few doses,"compound concentrations:100 nM and 1000 nM (sheet 'Lestaurtinib' of Supplementary Table 1),run:Lestaurtinib_02802_R3,Plate:MR029",9.76 nM
same,potency estimated from few doses,"compound concentrations:100 nM and 1000 nM (sheet 'Lestaurtinib' of Supplementary Table 1),run:Lestaurtinib_02896_R1,Plate:MR030",61.8 nM
same,potency estimated from few doses,"compound concentrations:100 nM and 1000 nM (sheet 'Lestaurtinib' of Supplementary Table 1),run:Lestaurtinib_02896_R3,Plate:MR030",53.9 nM
same,potency estimated from few doses,"compound concentrations:100 nM and 1000 nM (sheet 'Lestaurtinib' of Supplementary Table 1),run:Lestaurtinib_03172_R1,Plate:MR031",45.6 nM
same,potency estimated from few doses,"compound concentrations:100 nM and 1000 nM (sheet 'Lestaurtinib' of Supplementary Table 1),run:Lestaurtinib_03172_R3,Plate:MR031",48.7 nM
same,potency estimated from few doses,"compound concentrations:100 nM and 1000 nM (sheet 'Lestaurtinib' of Supplementary Table 1),run:Lestaurtinib_03252_R1,Plate:MR032",75.4 nM
same,potency estimated from few doses,"compound concentrations:100 nM and 1000 nM (sheet 'Lestaurtinib' of Supplementary Table 1),run:Lestaurtinib_03260_R1,Plate:MR033",115 nM
same,potency estimated from few doses,"compound concentrations:100 nM and 1000 nM (sheet 'Lestaurtinib' of Supplementary Table 1),run:Lestaurtinib_03260_R3,Plate:MR033",59.2 nM
